Assay results published in PubChem BioAssay (EPA / NIEHS).
“And” between values parts separate entries of the source, which are not always exact repeats. Equal values may be shown once. A structure can be active in one record and inactive in another. The source made the active and inactive calls. The calls were made as follows: active = hit-call score of the fitted dose curve at least 0.9, where 1 is the maximum; inactive = score below 0.9.

Tests used:
[1] = ATG_GLI_CIS: Attagene CIS-FACTORIAL HepG2 Assay for human Zinc Finger Protein GLI1 (AID 2282945); conditions: HepG2, Attagene cis-factorial reporter mRNA, GLI element; actives raise or lower the signal
Outline: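 HepG2 cells transiently transfected with cis-promoter multiplexed reporter units report endogenous transcription factor activity. After 24 h chemical exposure, reporter mRNA was quantified by RT-PCR, 6-FAM labelling, HpaI digestion and capillary electrophoresis, with bidirectional fitting against DMSO.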

[2] = biological target: Bile acid receptor (Homo sapiens) (UniProt Q96RI1); assay: ATG_IR1_CIS: Attagene CIS-FACTORIAL HepG2 Assay for human Nuclear Receptor Subfamily 1 Group H Member 4 (NR1H4), IR1 submotif (AID 2282946); conditions: IR1 reporter transcription, actives raise or lower the signal
Outline: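 Transient MRTU transfection, HepG2; 24 h dosing; RNA → RT-PCR → 6-FAM primer extension → HpaI digest → capillary electrophoresis fluorescence. Gain/loss of signal fitted relative to DMSO.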

[3] = ATG_GRE_CIS: Attagene CIS-FACTORIAL HepG2 Assay for human Glucocorticoid Response Elements (GRE) (AID 2282947); conditions: HepG2 GRE cis-reporter, Attagene multiplex mRNA; actives raise or lower the signal
Outline: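 Following 24 h chemical exposure of transiently transfected HepG2 cells, total RNA was reverse-transcribed and reporter cDNA amplified, fluorescently labelled and sized by capillary electrophoresis. Signal gain or loss was fitted relative to DMSO vehicle.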

[4] = ATG_ISRE_CIS: Attagene CIS-FACTORIAL HepG2 Assay for human Interferon Regulatory Factor 1 (IRF1) binding to an Interferon-Stimulated Response Element (ISRE) (AID 2282948); conditions: HepG2 ISRE cis-reporter (Attagene), mRNA transcription readout; actives raise or lower the signal
Outline: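 Cell-based cis-reporter assay; HepG2; 24 h exposure; reporter mRNA by RT-PCR plus capillary electrophoresis fluorescence; activity in either direction scored relative to DMSO.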

[5] = ATG_M_32_CIS: Attagene CIS-FACTORIAL HepG2 Assay for M32 Transcription Factor (Internal Marker) (AID 2282949); conditions: HepG2 Attagene cis-factorial M32 reporter, mRNA; actives raise or lower the signal;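 also: background control marker of the multiplexed CIS panel rather than a real target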
Outline: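 HepG2 cells transiently transfected with multiplexed cis-regulated reporter units, dosed 24 h. Reporter mRNA quantified by RT-PCR, 6-FAM labelling, HpaI digestion and capillary electrophoresis; bidirectional fit vs DMSO.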

[6] = ATG_M_06_CIS: Attagene CIS-FACTORIAL HepG2 Assay for M06 Transcription Factor (Internal Marker) (AID 2282950); conditions: HepG2 Attagene CIS-FACTORIAL M06 internal marker reporter; actives raise or lower the signal
Outline: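 Fluorescence-labelled RT-PCR products from cis-promoter reporter units, cut with HpaI and resolved by capillary electrophoresis, give the signal. Cells are human HepG2, dosed for 24 h. Serves as background control, fitted relative to DMSO.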

[7] = biological target: Hypoxia-inducible factor 1-alpha (Homo sapiens) (UniProt Q16665); assay: ATG_HIF1a_CIS: Attagene CIS-FACTORIAL HepG2 Assay for human Hypoxia Inducible Factor 1 (HIF1A) (AID 2282951); conditions: HepG2 Attagene cis-factorial HIF1a reporter transcription; actives raise or lower the signal
Outline: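 RT-PCR/capillary electrophoresis fluorescence readout of reporter transcripts from endogenous-TF-driven cis elements in transfected HepG2 cells, 24 h exposure; activity fitted in both directions against DMSO controls.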

[8] = biological target: Hepatocyte nuclear factor 6 (Homo sapiens) (UniProt Q9UBC0); assay: ATG_HNF6_CIS: Attagene CIS-FACTORIAL HepG2 Assay for human Hepatocyte Nuclear Factor 6 (HNF6) (AID 2282952); conditions: HepG2 Attagene cis-factorial HNF6 reporter transcription; actives raise or lower the signal
Outline: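 Multiplexed mRNA reporter assay in transfected HepG2; 24 h dosing; RT-PCR plus capillary electrophoresis fluorescence; DMSO-referenced bidirectional curve fitting.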

[9] = biological target: Heat shock factor protein 1 (Homo sapiens) (UniProt Q00613); assay: ATG_HSE_CIS: Attagene CIS-FACTORIAL HepG2 Assay for human Heat Shock Transcription Factor 1 (HSE) (AID 2282953); conditions: HepG2 HSE cis-reporter, Attagene RNA transcription; actives raise or lower the signal
Outline: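 After a 24 h incubation with test chemical, transfected HepG2 cells were harvested for RNA; reporter transcripts were measured by RT-PCR and capillary electrophoresis. Values reflect gain or loss of signal relative to DMSO.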

[10] = ATG_MRE_CIS: Attagene CIS-FACTORIAL HepG2 Assay for human Metal Responsive Element (MRE) (AID 2282954); conditions: HepG2 MRE cis-reporter transcription, Attagene multiplex; actives raise or lower the signal
Outline: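 Step one: transfect HepG2 with cis-regulated reporter units. Step two: dose 24 h. Step three: isolate RNA, RT-PCR, 6-FAM label, HpaI digest, capillary electrophoresis. Fit bidirectionally to DMSO.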

[11] = biological target: Paired box protein Pax-6 (Homo sapiens) (UniProt P26367); assay: ATG_Pax6_CIS: Attagene CIS-FACTORIAL HepG2 Assay for human Paired Box 6 (PAX6) (AID 2282956); conditions: HepG2 CIS-FACTORIAL PAX6 reporter transcription, RNA readout; actives raise or lower the signal
Outline: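 Multiplexed cis-reporter HepG2 system; 24 h treatment; reporter mRNA read by RT-PCR/CE fluorescence; bidirectional fit vs DMSO.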

[12] = ATG_PXRE_CIS: Attagene CIS-FACTORIAL HepG2 Assay for human Pregnane X Receptor Element (PXRE) (AID 2282957); conditions: HepG2 Attagene CIS-FACTORIAL PXRE reporter, mRNA; actives raise or lower the signal
Outline: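 Cells: HepG2, transiently transfected reporter units under cis promoter control. Exposure: 24 h. Detection: reporter mRNA via RT-PCR/CE fluorescence; bidirectional fitting, DMSO-referenced.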

[13] = ATG_PPRE_CIS: Attagene CIS-FACTORIAL HepG2 Assay for human Peroxisome Proliferator-activated Response Element (PPRE) (AID 2282958); conditions: HepG2 PPRE cis-element reporter, Attagene transcription factor profiling; actives raise or lower the signal
Outline: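 Read-out: fluorescent reporter mRNA fragments resolved by capillary electrophoresis after RT-PCR. HepG2 cells carried transiently transfected PPRE-driven cis reporter constructs and were dosed for 24 h; gain or loss of signal fitted relative to DMSO.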

[14] = ATG_RORE_CIS: Attagene CIS-FACTORIAL HepG2 Assay for human RAR-related Orphan Receptor Element (RORE) (AID 2282959); conditions: HepG2 Attagene cis-factorial RORE reporter, mRNA; actives raise or lower the signal
Outline: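 Readout: fluorescent reporter mRNA by RT-PCR plus capillary electrophoresis, 24 h after dosing transfected HepG2 cells. Endogenous transcription factor activity on a cis promoter element is measured. Gain or loss of signal fitted against DMSO.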

[15] = ATG_Sox_CIS: Attagene CIS-FACTORIAL HepG2 Assay for human SRY-box transcription factor (SOX) (AID 2282960); conditions: HepG2 Attagene cis-factorial SOX reporter, mRNA; actives raise or lower the signal
Outline: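 Read-out: fluorescent RT-PCR products of SOX1-linked reporter transcripts resolved by capillary electrophoresis, fitted bidirectionally against DMSO. Transiently transfected HepG2 cells, 24 h after chemical exposure, endogenous transcription factor activity.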

[16] = biological target: Transcription factor Sp1 (Homo sapiens) (UniProt P08047); assay: ATG_Sp1_CIS: Attagene CIS-FACTORIAL HepG2 Assay for human Specificity Protein 1 (Sp1) (AID 2282961); conditions: HepG2 Sp1 cis-reporter transcription, actives raise or lower the signal
Outline: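 Read-out: fluorescence of 6-FAM-labeled, HpaI-digested RT-PCR products separated by capillary electrophoresis. HepG2 cells carried transfected cis-element reporter units and were exposed to chemicals for 24 h; gain or loss of signal fitted relative to DMSO.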

[17] = ATG_SREBP_CIS: Attagene CIS-FACTORIAL HepG2 Assay for human Sterol Regulatory Element Binding (SREBP) (AID 2282962); conditions: HepG2 Attagene cis-factorial SREBP reporter, mRNA; actives raise or lower the signal
Outline: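 mRNA induction of transfected cis-promoter reporters in HepG2 cells, 24 h post-dose. Detection: RT-PCR with 6-FAM-labelled products, HpaI digest, capillary electrophoresis. DMSO served as negative control and baseline.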

[18] = biological target: Signal transducer and activator of transcription 3 (Homo sapiens) (UniProt P40763); assay: ATG_STAT3_CIS: Attagene CIS-FACTORIAL HepG2 Assay for human Signal Transducer and Activator of Transcription 3 (STAT3) (AID 2282963); conditions: HepG2, Attagene cis-factorial STAT3 reporter transcription; actives raise or lower the signal
Outline: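 Transcript-level reporter assay. HepG2 transient MRTU transfection, 24 h exposure, fluorescence detection after RT-PCR and CE; DMSO baseline.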

[19] = ATG_TA_CIS: Attagene CIS-FACTORIAL HepG2 Assay for human TA Basal Promoter (AID 2282964); conditions: HepG2 Attagene CIS-factorial TA basal promoter reporter; actives raise or lower the signal
Outline: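 Multiplexed mRNA reporter assay, HepG2, 24 h. Reporter cDNA amplified, 6-FAM primer-extended, HpaI-cut, CE-sized; DMSO = negative control and baseline.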

[20] = ATG_PBREM_CIS: Attagene CIS-FACTORIAL HepG2 Assay for human Phenobarbital-responsive Enhancer Module (PBREM) (AID 2282955); conditions: HepG2 PBREM cis-reporter, Attagene multiplexed transcription; actives raise or lower the signal
Outline: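 Reporter mRNA read by RT-PCR, 6-FAM primer extension, HpaI digestion and capillary electrophoresis. Transfected HepG2 cells, 24 h compound exposure. Gain or loss of signal fitted bidirectionally relative to DMSO baseline.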

Measured: AC50

Chain of Hypoxia-inducible factor 1-alpha (Homo sapiens) (Q16665 whole entry, looked up): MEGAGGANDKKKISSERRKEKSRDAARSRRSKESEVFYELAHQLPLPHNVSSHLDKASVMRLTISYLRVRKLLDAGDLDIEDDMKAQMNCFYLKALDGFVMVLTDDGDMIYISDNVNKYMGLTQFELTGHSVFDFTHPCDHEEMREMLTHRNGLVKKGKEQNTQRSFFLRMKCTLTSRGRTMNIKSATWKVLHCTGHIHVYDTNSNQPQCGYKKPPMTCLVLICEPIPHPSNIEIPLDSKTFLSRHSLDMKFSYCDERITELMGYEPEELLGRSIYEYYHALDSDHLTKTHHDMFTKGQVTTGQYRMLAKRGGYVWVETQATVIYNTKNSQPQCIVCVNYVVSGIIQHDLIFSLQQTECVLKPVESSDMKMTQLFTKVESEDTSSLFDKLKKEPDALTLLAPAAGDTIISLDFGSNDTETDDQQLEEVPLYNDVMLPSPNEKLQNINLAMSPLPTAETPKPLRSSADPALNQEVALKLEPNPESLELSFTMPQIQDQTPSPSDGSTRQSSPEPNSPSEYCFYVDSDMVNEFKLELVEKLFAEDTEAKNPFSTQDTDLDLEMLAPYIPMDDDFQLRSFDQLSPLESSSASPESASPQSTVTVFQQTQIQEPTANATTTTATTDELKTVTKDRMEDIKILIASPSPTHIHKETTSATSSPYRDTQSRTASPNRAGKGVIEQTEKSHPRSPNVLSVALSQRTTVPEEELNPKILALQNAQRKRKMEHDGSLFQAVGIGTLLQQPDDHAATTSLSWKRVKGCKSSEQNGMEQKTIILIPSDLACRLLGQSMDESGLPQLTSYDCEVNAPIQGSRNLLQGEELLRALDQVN
Chain of Heat shock factor protein 1 (Homo sapiens) (Q00613 whole entry, looked up): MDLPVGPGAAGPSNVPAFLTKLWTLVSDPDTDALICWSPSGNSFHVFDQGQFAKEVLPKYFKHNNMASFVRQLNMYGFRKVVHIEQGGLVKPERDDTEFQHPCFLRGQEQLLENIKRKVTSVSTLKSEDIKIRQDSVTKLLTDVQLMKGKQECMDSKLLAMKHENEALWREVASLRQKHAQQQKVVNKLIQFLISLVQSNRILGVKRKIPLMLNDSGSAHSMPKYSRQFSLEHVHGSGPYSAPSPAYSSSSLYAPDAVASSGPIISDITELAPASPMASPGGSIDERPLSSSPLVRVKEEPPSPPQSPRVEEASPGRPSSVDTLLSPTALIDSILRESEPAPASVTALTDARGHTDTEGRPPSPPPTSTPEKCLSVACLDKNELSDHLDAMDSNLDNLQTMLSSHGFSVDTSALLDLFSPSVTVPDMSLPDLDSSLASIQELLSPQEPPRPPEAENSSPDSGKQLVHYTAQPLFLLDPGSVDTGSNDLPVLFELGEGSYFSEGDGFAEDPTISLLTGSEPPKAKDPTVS
Chain of Signal transducer and activator of transcription 3 (Homo sapiens) (P40763 whole entry, looked up): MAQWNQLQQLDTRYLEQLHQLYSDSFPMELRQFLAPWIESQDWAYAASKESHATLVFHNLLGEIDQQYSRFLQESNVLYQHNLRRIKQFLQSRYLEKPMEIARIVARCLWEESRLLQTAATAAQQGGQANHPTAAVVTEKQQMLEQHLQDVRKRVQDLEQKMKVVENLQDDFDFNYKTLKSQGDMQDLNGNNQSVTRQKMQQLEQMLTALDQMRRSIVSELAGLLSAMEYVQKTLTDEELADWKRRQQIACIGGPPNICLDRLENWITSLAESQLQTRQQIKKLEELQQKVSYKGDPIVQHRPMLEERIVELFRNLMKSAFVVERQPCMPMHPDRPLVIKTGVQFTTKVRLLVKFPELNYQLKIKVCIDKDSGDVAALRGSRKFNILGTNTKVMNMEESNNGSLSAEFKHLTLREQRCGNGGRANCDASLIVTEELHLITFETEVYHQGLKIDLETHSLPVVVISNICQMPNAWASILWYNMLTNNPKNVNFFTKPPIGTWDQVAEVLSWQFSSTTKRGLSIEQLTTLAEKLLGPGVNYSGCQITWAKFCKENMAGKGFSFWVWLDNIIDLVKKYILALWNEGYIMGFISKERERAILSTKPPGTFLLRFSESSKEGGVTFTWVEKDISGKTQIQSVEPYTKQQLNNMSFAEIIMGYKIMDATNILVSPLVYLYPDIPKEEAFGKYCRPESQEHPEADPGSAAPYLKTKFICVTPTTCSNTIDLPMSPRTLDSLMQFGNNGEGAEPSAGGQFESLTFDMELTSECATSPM
Chain of Bile acid receptor (Homo sapiens) (Q96RI1 whole entry, looked up): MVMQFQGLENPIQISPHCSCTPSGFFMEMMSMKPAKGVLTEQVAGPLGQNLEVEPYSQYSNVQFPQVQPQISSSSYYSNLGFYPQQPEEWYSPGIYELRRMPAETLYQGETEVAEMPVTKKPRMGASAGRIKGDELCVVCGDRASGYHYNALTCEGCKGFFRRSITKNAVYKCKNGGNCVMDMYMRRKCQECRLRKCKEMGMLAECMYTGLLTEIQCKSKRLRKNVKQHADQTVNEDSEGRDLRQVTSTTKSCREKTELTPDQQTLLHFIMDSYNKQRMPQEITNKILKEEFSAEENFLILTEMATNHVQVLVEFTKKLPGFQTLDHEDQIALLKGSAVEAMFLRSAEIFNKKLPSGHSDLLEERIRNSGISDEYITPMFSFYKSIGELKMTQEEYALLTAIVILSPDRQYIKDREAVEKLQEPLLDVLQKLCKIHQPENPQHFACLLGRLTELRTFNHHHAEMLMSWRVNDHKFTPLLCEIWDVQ
Chain of Transcription factor Sp1 (Homo sapiens) (P08047 whole entry, looked up): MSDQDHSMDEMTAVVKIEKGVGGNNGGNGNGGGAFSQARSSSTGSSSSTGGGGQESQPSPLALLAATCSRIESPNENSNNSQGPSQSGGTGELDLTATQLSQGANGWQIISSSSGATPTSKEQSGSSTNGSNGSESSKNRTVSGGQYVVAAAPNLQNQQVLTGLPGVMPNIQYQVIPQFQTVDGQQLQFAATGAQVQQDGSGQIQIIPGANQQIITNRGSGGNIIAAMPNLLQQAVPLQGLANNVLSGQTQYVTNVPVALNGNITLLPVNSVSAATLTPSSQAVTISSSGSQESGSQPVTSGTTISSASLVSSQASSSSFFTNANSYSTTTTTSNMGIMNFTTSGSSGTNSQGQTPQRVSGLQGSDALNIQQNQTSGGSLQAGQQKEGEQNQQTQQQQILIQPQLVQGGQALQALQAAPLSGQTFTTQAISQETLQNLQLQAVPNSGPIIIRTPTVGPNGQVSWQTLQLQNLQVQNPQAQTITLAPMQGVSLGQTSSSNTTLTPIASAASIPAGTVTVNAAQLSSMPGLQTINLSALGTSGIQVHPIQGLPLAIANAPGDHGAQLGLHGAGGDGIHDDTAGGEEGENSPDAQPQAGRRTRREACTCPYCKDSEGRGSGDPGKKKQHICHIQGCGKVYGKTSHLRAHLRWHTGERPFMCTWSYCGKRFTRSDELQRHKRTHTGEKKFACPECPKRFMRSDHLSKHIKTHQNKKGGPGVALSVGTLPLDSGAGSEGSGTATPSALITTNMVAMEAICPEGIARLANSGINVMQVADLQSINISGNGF
Chain of Paired box protein Pax-6 (Homo sapiens) (P26367 whole entry, looked up): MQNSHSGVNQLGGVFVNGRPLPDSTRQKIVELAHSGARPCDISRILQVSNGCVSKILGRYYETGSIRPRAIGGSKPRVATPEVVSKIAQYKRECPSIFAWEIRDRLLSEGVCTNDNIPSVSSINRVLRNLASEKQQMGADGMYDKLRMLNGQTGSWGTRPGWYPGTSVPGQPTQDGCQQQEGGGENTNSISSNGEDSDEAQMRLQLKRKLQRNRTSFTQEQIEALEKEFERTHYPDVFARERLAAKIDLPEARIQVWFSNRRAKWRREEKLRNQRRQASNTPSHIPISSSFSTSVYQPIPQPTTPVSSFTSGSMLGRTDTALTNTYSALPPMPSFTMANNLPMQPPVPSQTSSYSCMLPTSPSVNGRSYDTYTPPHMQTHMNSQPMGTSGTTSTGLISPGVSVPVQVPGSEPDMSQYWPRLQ
Chain of Hepatocyte nuclear factor 6 (Homo sapiens) (Q9UBC0 whole entry, looked up): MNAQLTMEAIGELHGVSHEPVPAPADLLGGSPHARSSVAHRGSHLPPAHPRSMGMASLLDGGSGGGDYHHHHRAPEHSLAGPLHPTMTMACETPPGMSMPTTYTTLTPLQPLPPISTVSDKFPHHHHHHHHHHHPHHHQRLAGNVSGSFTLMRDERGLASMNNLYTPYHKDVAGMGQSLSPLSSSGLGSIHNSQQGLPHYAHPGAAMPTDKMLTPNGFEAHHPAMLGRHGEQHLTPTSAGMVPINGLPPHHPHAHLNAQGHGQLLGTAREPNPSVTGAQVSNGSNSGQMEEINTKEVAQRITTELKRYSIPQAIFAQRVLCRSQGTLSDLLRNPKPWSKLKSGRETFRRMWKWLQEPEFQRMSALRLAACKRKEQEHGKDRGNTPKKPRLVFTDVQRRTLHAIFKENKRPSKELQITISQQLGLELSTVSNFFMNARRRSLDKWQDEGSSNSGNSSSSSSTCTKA

c1ccc(-c2ccccc2-c2ccccc2)cc1
active: [2] 27.1 µM | [4] 100 µM | [12] 5.73 µM | [16] 100 µM | [17] 100 µM
not listed: [20]
inactive: all other assays above

O=C(O)C(F)(F)C(F)(F)F
inactive: all assays above

CCc1ccc(C(c2ccc(CC)cc2)C(Cl)Cl)cc1
active: [12] 2.28 µM
inactive: all other assays above

O=C(O)C(F)(OC(F)(F)C(F)(OC(F)(F)C(F)(F)C(F)(F)F)C(F)(F)F)C(F)(F)F (centres undefined)
inactive: all assays above

O=S(=O)(OCCOC(F)(F)F)C(F)(F)F
inactive: all assays above

O=S(=O)(O)C(F)(F)C(F)(F)C(F)(F)C(F)(F)C(F)(F)C(F)(F)C(F)(F)F
active: [5] 149 µM | [8] 157 µM | [13] 61.2 µM | [17] 150 µM | [18] 163 µM | [19] 159 µM
inactive: [1] | [2] | [3] | [4] | [5] | [6] | [7] | [8] | [9] | [10] | [11] | [13] | [14] | [15] | [16] | [17] | [18] | [19]

COC(OC(C)=O)c1ccccc1 (centres undefined)
inactive: all assays above

NC(=O)C(F)(F)C(F)(F)C(F)(F)C(F)(F)F
not listed: [20]
inactive: all other assays above

C=CC(=O)OCC(F)(F)C(F)(F)C(F)(F)C(F)(F)COC(=O)C=C
inactive: [2] | [3] | [5] | [6] | [20] | [12] | [13] | [18] | [19]
active: [1] 81.1 µM | [4] 61.4 µM | [7] 33.8 µM | [8] 60.3 µM | [9] 79 µM | [10] 56.7 µM | [11] 62.1 µM | [14] 40.3 µM | [15] 56.2 µM | [16] 44.7 µM | [17] 72.4 µM

O=C(O)C(F)(F)C(F)(F)C(F)(F)F
not listed: [20]
inactive: all other assays above

CC(Cc1ccc(O)c(O)c1)C(C)Cc1ccc(O)c(O)c1 (centres undefined)
active: [7] 8.95 µM | [9] 57.7 µM | [10] 22.3 µM | [20] 9.19 µM | [11] 22.1 µM | [12] 8.39 µM | [14] 6.13 µM | [15] 33.4 µM | [16] 8.73 µM | [19] 18.4 µM
inactive: all other assays above

O=P(O)(O)OCCC(F)(F)C(F)(F)C(F)(F)C(F)(F)C(F)(F)C(F)(F)F
not listed: [12]
inactive: all other assays above

OCCCC(F)(F)C(F)(F)C(F)(F)C(F)(F)C(F)(F)C(F)(F)C(F)(F)F
active: [3] 96.3 µM | [7] 197 µM | [8] 83 µM | [9] 95.1 µM | [10] 50 µM | [11] 50 µM and 41.8 µM | [12] 79.6 µM | [14] 247 µM | [15] 68.9 µM | [16] 96.5 µM | [17] 50 µM | [18] 78.9 µM
inactive: [1] | [2] | [3] | [4] | [6] | [7] | [8] | [9] | [10] | [12] | [13] | [14] | [15] | [16] | [17] | [18] | [19]
